In the library only some 2.9% were active in any assay of this set; here they are far more common.
PAFAH1B2 FP inh: blocks human PAF acetylhydrolase 1b catalytic subunit 2; P68402; recombinant PAFAH1B2, FP-rhodamine activity probe, fluorescence polarization; inhibition, % at 3.39 µM; 1.2% of 340,000 active; AID 492953;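 active = inhibition above the mean of all tested compounds plus 3 SD, cut at about 24% in these data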
pPAFAH inh: inhibitors of human plasma PAF acetylhydrolase (pPAFAH). Q13093. recombinant pPAFAH, FP-rhodamine probe fluorescence polarization. inhibition, % at 3.39 µM. 1.5% of 330,000 active. AID 463082;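 active = inhibition above the mean inhibition across the screen plus 3 SD, cut at about 25% in these data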;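 note: inhibitors block binding of the rhodamine activity-based probe so polarization drops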
PAFAH1B3 FP inh: blocks human PAF acetylhydrolase 1B catalytic subunit 3 | inhibition, % at 3.39 µM | 0.28% of 340,000 active | Q15102 | recombinant PAFAH1B3, FP-rhodamine probe, fluorescence polarization | AID 492972;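 active = inhibition above the screen-wide average of all tested compounds plus 3 SD, cut at about 25% in these data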
Target sequence (Q15102 whole entry, looked up): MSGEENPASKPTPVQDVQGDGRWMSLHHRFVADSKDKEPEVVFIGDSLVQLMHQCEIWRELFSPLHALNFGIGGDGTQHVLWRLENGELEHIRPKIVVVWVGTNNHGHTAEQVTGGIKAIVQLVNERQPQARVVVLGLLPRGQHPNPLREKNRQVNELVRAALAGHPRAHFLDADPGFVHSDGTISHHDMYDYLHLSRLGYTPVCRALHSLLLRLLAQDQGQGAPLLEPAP
Fam108B inh: Fam108B inhibition, counter-screen for RBBP9 inhibitors; recombinant Fam108B, FP-Rh probe fluorescence polarization; 0.33% of 300,000 active; inhibition, % at 9.51 µM;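 active = inhibition above the screen mean inhibition plus 3 SD, computed separately per campaign, cut at about 18% in these data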;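 note: inhibitors lower polarization as less probe binds the enzyme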
PME-1 primary: PME-1 (human) inhibition | inhibition, % at 5.9 µM | AID 2130 | recombinant PME-1, FP-Rh probe fluorescence polarization | 0.53% of 320,000 active;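 active = inhibition above the campaign mean of all compounds plus 3 SD, cut at about 26% in these data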;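 note: competitive labeling of PME-1 active site by serine hydrolase directed probe; inhibitors block probe labeling so polarization falls and inhibition rises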
Target sequence (Q9Y570 whole entry, looked up): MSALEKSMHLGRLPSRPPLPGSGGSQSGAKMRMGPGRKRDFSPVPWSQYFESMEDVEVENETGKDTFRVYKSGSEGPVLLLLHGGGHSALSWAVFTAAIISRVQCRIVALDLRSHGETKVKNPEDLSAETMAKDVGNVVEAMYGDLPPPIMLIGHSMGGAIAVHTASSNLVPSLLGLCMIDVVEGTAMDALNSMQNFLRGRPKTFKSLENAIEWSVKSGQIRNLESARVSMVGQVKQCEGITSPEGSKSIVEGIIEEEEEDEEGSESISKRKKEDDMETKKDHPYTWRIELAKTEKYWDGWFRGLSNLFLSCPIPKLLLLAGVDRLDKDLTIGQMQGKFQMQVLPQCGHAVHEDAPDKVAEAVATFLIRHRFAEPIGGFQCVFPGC
PAFAH2 inh: inhibitors of human PAFAH2 | 0.99% of 340,000 active | inhibition, % at 3.39 µM | Q99487 | recombinant PAFAH2, FP-rhodamine activity probe, fluorescence polarization;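 active = inhibition above the mean over all tested compounds plus 3 SD, cut at about 30% in these data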;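 note: inhibitors block probe labeling of enzyme so polarization drops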
Of the large screens only hits and unclear results are named; the others gave an inactive call.

O=C1C(Cl)=C(NCCN2CCCCC2)C(=O)c2ccccc21	PAFAH1B3 FP inh 29
CCOC(=O)c1cnc2c(C)c(Cl)ccc2c1N1CCN(CC)CC1	none
NS(=O)(=O)c1cccc(NC(=O)CNC(=O)CC23CC4CC(CC(C4)C2)C3)c1	none
Nc1cccc2c(O)cc(S(=O)(=O)O)cc12	PAFAH1B2 FP inh 71, PAFAH1B3 FP inh 77, PAFAH2 inh 67 (no result: pPAFAH inh, Fam108B inh, PME-1 primary)
O=C(NN=C1CCCC1)c1cc(Cl)cc(Cl)c1O	pPAFAH inh 34
O=C(NCC(c1cccnc1)N1CCN(c2ccccc2)CC1)c1ccc2c(c1)OCO2 (stereo not drawn)	none
CN(C)c1ccc(C(O)c2cc3ccccc3s2)cc1 (stereo not drawn)	none (no result: pPAFAH inh, Fam108B inh, PME-1 primary)
Cc1cc(C)nc(SCC(=O)N/N=C/c2cccn2-c2ccc(O)cc2)n1	PAFAH1B2 FP inh 28.4
O=C(NC(n1ccc(=O)[nH]c1=O)C(Cl)(Cl)Cl)C12CC3CC(CC(C3)C1)C2 (stereo not drawn)	PAFAH1B2 FP inh 27
Cc1ccc(CNC(=O)CO/N=C/c2ccc(C(C)(C)C)cc2)cc1	PAFAH1B2 FP inh 29
S=C1NCN(CCc2ccccc2)CN1Cc1ccccc1	PAFAH1B2 FP inh 26
CCCCN(C(=O)CCn1c(=O)oc2ccccc21)c1ccccc1	none
Cc1noc(NS(=O)(=O)c2ccc(NC(=O)CCC3CCCCC3)cc2)c1C	PAFAH1B2 FP inh 28, pPAFAH inh 32
CC(C)CC(C(=O)O)N1C(=O)C2C3CC(C2C1=O)C1C(c2ccccc2)c2sc(=O)[nH]c2SC31 (stereo not drawn)	PAFAH1B2 FP inh 40
O=C(COC(=O)CNC(=O)c1ccc(Cl)cc1Cl)NC1CCCCC1	none (no result: pPAFAH inh, Fam108B inh, PME-1 primary)
Cc1c(C(=O)OCC(=O)NC(=O)NC2CCCCC2)cccc1[N+](=O)[O-]	none (no result: Fam108B inh, PME-1 primary)
CC(Cc1n[nH]c(=S)o1)c1ccccc1 (stereo not drawn)	PAFAH1B2 FP inh 26
COc1ccc(Nc2nc(-c3ccc4c(c3)NC(=O)CO4)cs2)cc1	pPAFAH inh 30.2
CC(NC(=O)c1cc(S(=O)(=O)N2CCOCC2)ccc1N1CCCC1)c1ccc(Cl)c(Cl)c1 (stereo not drawn)	pPAFAH inh 28
CC(=O)Nc1ccc(NC(=O)C(C)c2cccc(C(=O)c3ccccc3)c2)cc1 (stereo not drawn)	pPAFAH inh 30
Cc1ccc(NS(=O)(=O)c2ccc3c(c2)oc(=O)n3C)cc1F	pPAFAH inh 30.8
c1ccc(-c2ccc(C3CCCN3)cc2)cc1 (stereo not drawn)	PME-1 primary 33.2
O=C(NNC(=S)Nc1ccc(Cl)c(Cl)c1)c1cccc([N+](=O)[O-])c1	pPAFAH inh 31.8 (no result: PAFAH1B2 FP inh, PAFAH1B3 FP inh, PAFAH2 inh)
Cc1ccc(CS/C(Nc2ccccc2C)=C(\C#N)C(=O)NCc2ccco2)c(C)c1	pPAFAH inh 28.2
COc1ccc(/C=C2\SC(N3CCCCC3)=NC2=O)cc1OC	none
CCN(CC)c1ccc(NC2CC(=O)N(CCc3ccc(OC)cc3)C2=O)cc1 (stereo not drawn)	pPAFAH inh 28
COc1ccccc1CNS(=O)(=O)c1ccc2c(c1)CC(=O)N2C	none
CC(C)COc1ccc(C(=O)N/C(=C\c2cccc([N+](=O)[O-])c2)C(=O)O)cc1	none
COc1cccc(/C=N/NC(=O)c2cc(-c3ccccn3)nc3ccccc23)c1O	none (no result: Fam108B inh)
COc1cccc(/C=N/NC(=O)CNC(=O)COc2ccccc2)c1O	none
CC(=O)N1N=C(N)SC1c1cccc([N+](=O)[O-])c1 (stereo not drawn)	none
C=CCNC(=O)CN1C2CCCC1CC(NC(=O)c1ccccc1C)C2 (stereo not drawn)	none
CC(=O)Nc1ccc(S(=O)(=O)Nc2nc3ccccc3nc2-n2ccc(=NC(=O)c3ccc(F)cc3)cc2)cc1	none
Oc1c(Cl)cc(Cl)cc1C=Nc1ccccc1N1CCCC1	pPAFAH inh 30 (no result: PAFAH1B2 FP inh, PAFAH1B3 FP inh, PAFAH2 inh)
c1ccc(Oc2cccc(CN3CCOCC3)c2)cc1	none
Oc1ccc(Br)cc1-c1nc2cnccn2c1NC1CCCC1	PME-1 primary 26.2
O=C(O)C1=CC[C@@H](c2ccc(Cl)cc2)N(S(=O)(=O)c2ccc(Cl)cc2)[C@H]1c1ccc(Br)cc1	PAFAH1B2 FP inh 88.1 (no result: Fam108B inh, PME-1 primary)
Cc1ccc(NC(=O)c2cc(N(C)C)ccc2[P+](=O)O)cc1	none
CC(C(=O)Nc1ccc(O)cc1)c1cccc(C(=O)c2ccccc2)c1 (stereo not drawn)	none (no result: PAFAH1B2 FP inh, PAFAH1B3 FP inh, PAFAH2 inh)
O=C(O)c1c2c(nc3ccccc13)/C(=C/c1ccc(O)cc1)CCC2	none
COc1ccc(C(=O)c2sc3nc(-c4ccccc4)ccc3c2N)cc1OC	pPAFAH inh 29.6
Nc1c(C(=O)NCc2ccccc2)sc2nc(N3CCOCC3)c3c(c12)CCCC3	pPAFAH inh 27.3
CC(CCc1ccccc1)NS(=O)(=O)c1ccccc1F (stereo not drawn)	PAFAH1B2 FP inh 29
COc1cccc(C(=O)/C(C#N)=N/Nc2cccc(-c3ccnc(C)n3)c2)c1	pPAFAH inh 32
Cc1ccc(S(=O)(=O)N2[C@@H](c3ccccc3)C(C(=O)O)=CC[C@H]2c2ccc3c(c2)OCO3)cc1	none
Cc1ccc(NC(=O)c2cc(N3C(=O)C=CC3=O)ccc2N2CCOCC2)cc1	none (no result: pPAFAH inh, Fam108B inh, PME-1 primary)
N#CCC(=O)NN=C1CCCCCCCCCCC1	PAFAH1B2 FP inh 25.6
COc1cccc(CN2CCNC(=O)C2CC(=O)N(Cc2cnn(C)c2)C(C)C)c1 (stereo not drawn)	none
CC(=O)c1ccc(NC(=O)COC(=O)c2ccc(F)cc2F)cc1	none
NNC(=O)c1ccc(COc2ccc(Br)cc2)o1	PAFAH1B2 FP inh 25
CCC(C)Sc1nc(O)cc(=O)[nH]1 (stereo not drawn)	none
O=C(COC(=O)C1(c2ccc(F)cc2)CCCC1)N1CCN(C(=O)c2ccco2)CC1	PAFAH1B2 FP inh 33
CC(=O)C(C)Oc1ncn(-c2ccccc2)n1 (stereo not drawn)	none
CC(C)(C)c1ccc(OCc2ccc(C(=O)NN)o2)cc1	none
Cc1c(-c2ccncc2)oc2ccc(Br)cc2c1=O	none (no result: PAFAH1B2 FP inh, PAFAH1B3 FP inh, PAFAH2 inh)
CCn1ccc(C(=O)Nc2ccccc2Cl)n1	none
Cc1cc2c(cc1S(=O)(=O)NCC(C)c1ccccc1)n(C)c(=O)c(=O)n2C (stereo not drawn)	PAFAH1B2 FP inh 26
CCOC(=O)C1CCCNC1=O (stereo not drawn)	none
Cc1ccc(CSCc2ccc(C(=O)O)o2)cc1	PAFAH1B2 FP inh 29
CC[C@H](C)[C@H]1CNC(=S)N1CC1CCN(CCCCc2ccccc2)CC1	none (no result: pPAFAH inh, Fam108B inh, PME-1 primary)
CCOc1ccc(NS(=O)(=O)c2ccc3c(c2)N(C(C)=O)CCS3)cc1	pPAFAH inh 31.8

Screening data from PubChem.
